PP5 inh – inhibitors of human protein phosphatase 5 (PP5); P53041; purified PP5c, OMFP substrate fluorescence; inhibition, % at 6.7 µM; actives 0.18% (n = 320,000);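 active = inhibition above the campaign's mean inhibition across all tested compounds plus 3 SD, cut at about 9.5% in these data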;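 note: 0% = DMSO only and 100% = 100 µM cantharidin control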
Beta apoptosis – blocks beta cell apoptosis. INS-1E cytokine-induced death, ATP luminescence, 48 h; percent of positive-control rescue, neutral wells zero. protection from apoptosis, % (no concentration beside the values). actives 0.8% (n = 300,000);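 active = Every replicate reaches about 75%, or at least half do and their mean reaches it too, limit read from the data; inconclusive = At least half of replicates reach the limit but their mean does not; inactive = Under half of replicates reach the limit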;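 note: 0% = cytokine-treated negative control wells and 100% = positive control rescue; higher means more ATP so stronger rescue from cytokine killing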
PP1 inh – PP1-alpha (human) inhibition in PP5 counter-screen; actives 0.9% (n = 320,000); inhibition, % at 6.7 µM; purified PP1alpha, OMFP fluorescence; AID 2235; P62136;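 active = inhibition above the mean inhibition of all tested compounds plus 3 SD, computed separately for each screening campaign, cut at about 15% in these data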
Mdm2-MdmX inh – human Mdm2/MdmX binding inhibition | SaOS-2 split-luciferase Mdm2/MdmX complementation, luminescence | inhibition, % at 8 µM | actives 3% (n = 330,000);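 active = inhibition of at least 50% at 8 µM in the primary screen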
Calb FLC – C. albicans growth modulation with fluconazole; C. albicans CaCi-2 (fluconazole-resistant clinical isolate) + fluconazole, Alamar Blue growth, 48 h; growth inhibition, % (no concentration beside the values); actives 0.57% (n = 300,000); AID 1979;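 active = growth inhibition above about 58% in most replicates, limit read from the data, passing the limit was not always enough; inconclusive = exactly half the replicates above a set limit; inactive = most replicates below a set limit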;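 note: all wells also contain fluconazole at 8 µg/ml as a sub-toxic cotreatment; 0% = median of DMSO wells and 100% = median of geldanamycin control wells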
CSC inhib – blocks cancer stem cells; cancer stem cell-like cells viability, luminescence; inhibition, % at 7.5 µM; actives 1.1% (n = 300,000); AID 2717; in the data active = inhibition above about 75%; inconclusive = no clear call, values can overlap the other calls; tested in HMLE shEcad cells
Mdm2 MdmX conf – confirmation of human Mdm2/MdmX interaction inhibitors; shares compounds with Mdm2-MdmX inh; Mdm2-MdmX binding, luminescent assay; inhibition, % at 8 µM; actives 55% (n = 10,000); AID 489028; in the data active = inhibition above about 40%
Full FLuc ctr – counter-screen for Mdm2/MdmX inhibitors: full-length luciferase; actives 77% (n = 6,200); AID 504607; shares compounds with Mdm2-MdmX inh; SaOS-2 full-length luciferase counterscreen, luminescence; inhibition, % at 8 µM;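 active = mean inhibition at 8 µM reaching about 37%, which flags the compound as non-specific, limit read from the data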;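 note: p53-null SaOS-2 cells with luciferase driven by a doxycycline-inducible promoter; compound on cells about two nights before reading with doxycycline added after day one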
* = called active by the depositor; ? = inconclusive; . = no result shown. Compounds with a hit are over-represented: about 4.9% of the library has one in this group of screens.

SMILES	PP5 inh	Beta apoptosis	PP1 inh	Mdm2-MdmX inh	Calb FLC	CSC inhib	Mdm2 MdmX conf	Full FLuc ctr
COc1ccc(CCNC(=O)c2c(N)n(CCN3CCOCC3)c3nc4ccccc4nc23)cc1	3	1	-3	76*	-6	42	8	.
Fc1ccc(Cn2nnnc2C(c2ccc(F)cc2)N2CC=C(c3ccc(F)cc3)CC2)cc1 (stereo unspecified)	0	-6	-2	-1	-14	9	.	.
C=C(C)[C@@]12OC3(c4ccccc4)O[C@@H]1C1[C@@H]4O[C@]4(CO)[C@@H](O)[C@]4(O)C(=O)C(C)=C[C@H]4[C@@]1(O3)[C@H](C)[C@H]2OC(=O)/C=C/C=C/c1ccccc1 (stereo partly specified)	4	3	3	77*	-2	6	12	.
Cc1cccc(CCNCc2cc3cccc(C)c3[nH]c2=O)c1	.	-3	.	14	-4	9	.	.
CCN1CCN(c2ncnc3ccc(Br)cc23)CC1	3	-8	-1	62*	-1	.	62*	42*
c1ccc(CN2CCc3nc4ccccc4cc3C2)cc1	-1	7	0	-58	76*	3	.	.
CCC1(OC(=O)c2ccccc2)CC(C)N(C)CC1C (stereo unspecified)	1	.	-1	24	-49	-12	.	.
O=C(Nc1cccc2ccccc12)c1nn(C23CC4CC(CC(C4)C2)C3)cc1Br	2	1	3	6	-12	?	.	.
CCN(CC)P(=S)(c1c(C)nc2ccccn12)c1c(C)nc2ccccn12	1	-2	-2	12	27	-7	.	.
Cc1cccc(-n2c(O)c(/C=C3/C(c4ccccc4)=Nc4ccccc43)c(=O)[nH]c2=O)c1	5	19	3	54*	28	65	57*	36
CCC(=NCCCN(CC)CC)c1c(O)n(-c2ccccc2)c(=O)[nH]c1=O	1	-2	-3	14	-18	0	.	.
CCOc1ccc(-n2c(O)c(C=Nc3ccc(N4CCOCC4)cc3)c(=O)[nH]c2=O)cc1	2	2	0	0	-5	0	.	.
CCNC(=S)NCCC1=c2ccccc2=N/C1=C\c1c(O)n(C)c(=O)n(C)c1=O	1	-5	1	-5	-5	1	.	.
CC(C)(C)c1cc(C=C(C#N)C#N)cc(C(C)(C)C)c1O	3	117*	-1	96*	.	81*	94*	12
O=C(CSC1c2ccccc2-c2ccccc21)N/N=C/c1ccccc1O	3	87*	9	82*	19	83*	76*	28
CN(C)C1=C(C#N)C(c2ccccc2)=NP(N(C)C)(N(C)C)=N1	1	3	-5	24	5	1	.	.
CCCCN=C[C@]12CCC(O)CC1(O)CCC1[C@@H]2CC[C@]2(C)[C@H](C3C=CC(=O)O3)CCC12O (stereo partly specified)	0	-10	0	59*	-1	99*	70*	50*
COc1ccc(C2C(C#N)=C(N)Oc3c2c(=O)oc2ccccc32)cc1Cn1cc([N+](=O)[O-])cn1 (stereo unspecified)	0	1	6	6	9	3	.	.
COc1ccc(C2=CC(c3ccc(OC)c(OC)c3)c3c(c4ccccc4oc3=O)O2)cc1OC (stereo unspecified)	4	16	1	55*	-3	54	65*	66*
COc1cc2c(cc1OC)-c1c(OC)c(OC)c(OC)c3ccnc(c13)C2=O	7	89*	9	72*	29	37	44*	24
COc1cc(C)c(-c2nc(CN3C[C@@H]4C[C@@H](C3)c3cccc(=O)n3C4)c(C)o2)cc1C	1	1	2	1	12	3	.	.
CCCCn1c(=O)c(C(=O)Nc2ccccn2)c(O)c2ccccc21	2	29	5	30	28	23	.	.
CC12CCC3C(CC=C4CC(O)CCC43C)C1C/C(=C\c1cccc(F)c1)C2=O (stereo unspecified)	-3	3	0	60*	-1	31	20	.
O=c1[nH]c(O)c(N=Nc2ccc3c(c2)OCCO3)c(=O)[nH]1	3	5	2	58*	14	10	68*	78*
C=CC[C@@H](CC/C=C/C=C/CC/C=C\[C@@H]1CSC([C@@H]2C[C@@H]2C)=N1)OC	.	.	.	56*	.	.	49*	114*
SMILES	PP5 inh	Beta apoptosis	PP1 inh	Mdm2-MdmX inh	Calb FLC	CSC inhib	Mdm2 MdmX conf	Full FLuc ctr
Ic1ccccc1CN[C@@H]1C2CCN(CC2)[C@@H]1C(c1ccccc1)c1ccccc1	1	.	1	94*	.	.	42*	66*
CCOc1ccc(-n2c(-c3ccoc3)nc3ccccc3c2=O)cc1	2	.	4	-2	-13	.	.	.
CCC(=NCCCn1ccnc1)c1c(O)n(-c2ccc(OC)cc2)c(=O)[nH]c1=O	2	3	-2	-10	15	3	.	.
N#CC(C#N)=C(N)c1cccnc1	2	.	1	55*	-2	5	-24	.
CCOC(=O)c1ccc(-[n+]2c(-c3ccccc3)cc(-c3ccccc3)cc2-c2ccccc2)cc1	1	123*	7	93*	39	11	61*	24
O=[N+]([O-])c1cc(F)c(N2CCCCC2)cc1Br	2	0	-1	8	7	-11	.	.
Cc1ccc2c(c1Cl)NC(C(=O)O)C1CC(Sc3ccccc3[N+](=O)[O-])C(Cl)C21 (stereo unspecified)	1	-6	2	11	8	29	.	.
Nc1ccc(CCN2CCCC2)cc1	1	3	1	-6	-4	-8	.	.
Cc1oc(-c2ccccc2Cl)nc1CN1C(=O)CN=C(c2ccccc2)c2ccccc21	3	-6	5	20	2	14	.	.
CN(C)c1ccc(-[n+]2c(-c3ccccc3)cc(-c3ccccc3)cc2-c2ccccc2)cc1	.	.	.	89*	90*	.	95*	23
O=c1[nH]c(=O)n(CCC2=CCCCC2)c(O)c1/C=N/N1CCOCC1	3	-6	-5	19	2	2	.	.
Cc1ncc2n1-c1ccc(Cl)cc1C(c1ccccc1F)=NC2	.	.	.	51*	.	.	14	.
O=C(Cn1ncn2c(cc3cc(F)ccc32)c1=O)N1CCC2(CC1)OCCO2	0	-1	-2	15	-1	1	.	.
